Source: PubChem
NS1 inh: influenza NS1 inhibition; Potency, µM (titrated, usually from 46.1 µM); 270,000 compounds, 0.4% hits; AID 2326; calls by dose curve; also: actives are rising curves; nearly all actives have a fitted effect of over 50% in size
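S. cerevisiae expressing influenza A NS1, grown in glucose, washed, then diluted 1:100 into pH 6.0 -URA galactose medium with 23 nl compound. Growth recovery read as OD600; NS1-free strain serves as control.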
CHX counter: counter-screen hit for Shiga toxin inhibitors, cycloheximide; cell reporter, cycloheximide protein synthesis inhibition counterscreen; max response, %; 300,000 compounds, 12% hits; in the data active = max response mostly above about 13%, no sharp cut-off; inactive = mostly below about 14%; also: read at 38.3 µM for the half of the compounds with a filed dose
Pf growth 96h: P. falciparum growth inhibition at 96 hour, primary screen for plastid delayed-death inhibitors; 320,000 compounds, 6.9% hits; Potency, µM (series often up to 28.7 µM), actives largely listed as inhibitors; P. falciparum luciferase reporter growth, 96 h
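Parasite growth measured via integrated firefly luciferase reporter in P. falciparum. Infected erythrocytes at 2% hematocrit, 0.05% parasitemia final were treated 96 hours at 37 C under 5% CO2, and luminescence was read.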
Shiga toxin inh: inhibitors of Shiga toxin in Vero cells; Vero cells, Shiga toxin protein synthesis inhibition reporter; AID 2315; 290,000 compounds, 9.2% hits; inhibition, % at 38.7 µM; in the data active = inhibition mostly above about 28%, no sharp cut-off; inactive = mostly below about 43%
Pf growth 48h: P. falciparum growth inhibition at 48 hours (one generation); P. falciparum luciferase growth in erythrocytes, 48 h; Potency, µM (highest dose often 28.7 µM), hits mostly inhibitors; 310,000 compounds, 5.9% hits
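Growth was read as firefly luciferase luminescence after a 48 h, 37 C, 5% CO2 exposure of compounds to reporter-bearing P. falciparum cultures (0.1% parasitemia, 2% hematocrit final) in Albumax-supplemented RPMI 1640.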
Each line names hits and unclear results; the compound was inactive in the other large screens. Shown are actives, neighbours in structure and some others; about 21% of the full set was active somewhere. Unless noted, calls follow the shape of the dose curve; as a rule, active = well fitted inhibition curve with a large enough effect; inconclusive = small, poorly fitted or top-dose-only effect, or another doubt; inactive = no such curve, though single readings can be large or run the other way.

O=C(/C=C/c1ccccc1)N1CCN(c2ccc([N+](=O)[O-])c(N3CCOCC3)c2)CC1	Pf growth 96h 10.4µM, Pf growth 48h inconclusive
CC(/C=N/N1CCN(Cc2ccccc2)CC1)=C\c1ccccc1	CHX counter 25, Pf growth 96h inconclusive (no result: NS1 inh)
CC(=O)Nc1ccc(/C(C)=N/NS(=O)(=O)c2ccc(C)cc2)cc1	Pf growth 96h inconclusive
O=C(Nc1ccc(Cl)cn1)Nc1ccc(Cl)cn1	Pf growth 96h inconclusive (no result: NS1 inh)
COc1cc(OC)nc(Oc2ccccc2C(=O)Oc2cccc(C)c2)n1	none
COc1cc(NC(=O)c2csc(N)n2)cc(C(=O)Nc2cccc(C(F)(F)F)c2)c1	NS1 inh inconclusive, Pf growth 96h inconclusive, Pf growth 48h 12µM
CCOC(=O)N1CCN(C(=O)c2ccc(N(C)S(=O)(=O)c3ccc(C)cc3)cc2)CC1	Pf growth 48h inconclusive
CCOc1ccccc1NC(=O)CSc1ccc([N+](=O)[O-])cc1	Pf growth 96h 2.3µM, Pf growth 48h 2.9µM (no result: NS1 inh)
Cc1cccc(NS(=O)(=O)c2ccc(C(=O)NCC(c3ccccc3)N(C)C)cc2)c1C (configuration not stated)	Pf growth 96h inconclusive
COc1cccc(NC(=O)Nc2nnc(N3C(C)CCCC3C)s2)c1 (configuration not stated)	Pf growth 96h inconclusive, Pf growth 48h 13µM
O=[N+]([O-])c1nn(-c2ccccc2)n(O)c1=NC1CCN(Cc2ccccc2)CC1	Pf growth 96h inconclusive, Pf growth 48h inconclusive
CC(C)OCCCN1CC(=O)N2C(c3cccc([N+](=O)[O-])c3)c3[nH]c4ccccc4c3C[C@H]2C1=O (some centres not stated)	Pf growth 96h inconclusive, Pf growth 48h 8.3µM
CC(=O)Nc1ccc(C(=O)OCCCOC(=O)c2ccc(NC(C)=O)cc2)cc1	none
O=C(COc1ccc(Br)cc1)N1CCNC1=O	none
CC1Oc2ccccc2N(CC(=O)NCc2ccc3c(c2)OCO3)C1=O (configuration not stated)	Pf growth 96h 11.7µM
Cc1ccc2c(CN3CCCCC3)cc(=O)oc2c1	CHX counter 20.9, Shiga toxin inh 28.5
COc1ccc(Nc2nc(N)nc(CN3CCN(c4ccccn4)CC3)n2)cc1	none
CC(=O)n1nc(-c2ccc(C)cc2)nc1NCc1ccco1	CHX counter 63, Pf growth 96h inconclusive, Shiga toxin inh 101 (no result: NS1 inh)
CC1CN(C(=O)CS(=O)(=O)Cc2ccc(Cl)cc2)CC(C)O1 (configuration not stated)	none
CCC(CC)C(=O)NCc1ccc2c(c1)cc(C)n2C	NS1 inh inconclusive
COc1ccccc1NC(=O)c1cnc(SC)nc1	none (no result: Shiga toxin inh)
Cc1ccc(NC(=O)CCN2CC(C)OC(C)C2)cc1 (configuration not stated)	none (no result: Shiga toxin inh)
CC1=C(C(=O)OC(C)C)C(c2cccs2)N2C(=O)C(C)SC2=N1 (configuration not stated)	none
COc1ccc(C2=NOC(Cn3nc(C(=O)NCc4ccc(OC(F)(F)F)cc4)cc3-c3ccccc3)C2)cc1 (configuration not stated)	Pf growth 48h 10.4µM (no result: NS1 inh, CHX counter, Shiga toxin inh)
CCOC(=O)c1oc2cccc(O)c2c1CN(Cc1ccccc1)C(C)=O	Pf growth 96h inconclusive
C#CCOCCOCCOCCNc1nc(N2CCN(C(=O)CCCCCCCCCCNC(=O)[C@@H](CCC(=O)O)n3cc(CCCCCN)nn3)CC2)nc(N2CCN(C(=O)CCCCCCCCCCNC(=O)[C@H](CO)n3cc(CCCSC)nn3)CC2)n1	Pf growth 96h inconclusive, Pf growth 48h 4.7µM (no result: NS1 inh, CHX counter, Shiga toxin inh)
COc1cc(O)c(C(CCN2CCOCC2)c2cc(OC)c(OC)c(OC)c2)c(OC)c1 (configuration not stated)	Pf growth 96h inconclusive, Pf growth 48h inconclusive
Fc1ccccc1Nc1nc2ccccc2o1	CHX counter 45.0, Shiga toxin inh 97.5
CCCN(CCC)CCNC(=O)C1(O)c2ccccc2NC(=O)N1c1cccc(OC)c1 (configuration not stated)	none
COc1ccc(NC(=O)C2CCN(S(=O)(=O)c3cccc4cccnc34)CC2)cc1OC	Pf growth 96h 6.6µM
COc1ccc2c(Cl)c(C(N)=O)sc2c1	CHX counter 19.5 (no result: Pf growth 96h)
Cc1cc(C)cc(NC(=O)Nc2ccc(Cl)cn2)c1	Pf growth 96h inconclusive
COc1cc(OC)c2ccc(=O)oc2c1C(CCN1CCCC1)c1ccc(N(C)C)cc1 (configuration not stated)	Pf growth 96h inconclusive, Pf growth 48h inconclusive
O=C(/C=C/c1ccccc1)n1cnnc1SC/C=C/c1ccccc1	none
c1ccc2c(c1)NCCS2	NS1 inh inconclusive, CHX counter 46.7, Shiga toxin inh 80.4
O=C(COc1coc(CN2CCc3ccccc3C2)cc1=O)Nc1ccccc1F	Pf growth 48h inconclusive (no result: NS1 inh, CHX counter, Shiga toxin inh)
CCCCCSc1nnc(-c2ccccc2NC(C)=O)c(=O)[nH]1	Pf growth 96h inconclusive (no result: NS1 inh)
CC1S/C(=N/N=C/c2ccco2)N(Cc2ccc(F)cc2)C1=O (configuration not stated)	CHX counter 29.7, Shiga toxin inh 57.0
CCSc1nc(NCCN(C)C)c2c3c(sc2n1)COC(C)(CC)C3 (configuration not stated)	CHX counter 30, Pf growth 96h 12µM, Pf growth 48h 3.3µM
Cc1cccc(C2c3[nH]c4ccccc4c3CCN2C(=O)c2nn(C)c(=O)c3ccccc23)n1 (configuration not stated)	Pf growth 96h 8.3µM, Pf growth 48h inconclusive
CCOC(=O)c1cc2sc(C)cc2n1CC(=O)N1CCc2ccccc21	Pf growth 96h inconclusive (no result: Pf growth 48h)
CCC(C(=O)NC(C)(C)C)N(Cc1ccco1)C(=O)Cn1nnc(-c2ccc(F)cc2)n1 (configuration not stated)	Pf growth 48h inconclusive
CCN(CC)c1ccc(NC(=O)CN2C(=O)CSc3ncccc32)c(C)c1	Pf growth 96h inconclusive (no result: Pf growth 48h)
CCOc1cc(CNc2ccccc2)cc(Br)c1OCc1ccccc1F	Pf growth 48h inconclusive (no result: Pf growth 96h)
CC1(C(=O)NCc2ccc(Cl)c(Cl)c2)Oc2cccnc2NC1=O (configuration not stated)	Pf growth 96h 5.2µM, Pf growth 48h inconclusive
Cc1cccc(OCCC(=O)OCC(=O)Nc2c(C)nn(-c3ccccc3)c2C)c1	none (no result: NS1 inh, CHX counter, Shiga toxin inh)
Cc1nc(CSc2nnc(Nc3cccc(C)c3C)s2)cs1	Pf growth 96h 7.4µM, Pf growth 48h inconclusive
CC(=O)c1cccc(NC(=O)Nc2ccc3c(c2)OCO3)c1	CHX counter 38.4, Shiga toxin inh 88.3
Cc1sc(NC(=O)CN2CCOCC2)nc1-c1ccc2c(c1)CCN2S(=O)(=O)c1ccccc1	Pf growth 48h 12µM (no result: Pf growth 96h)
COc1cc(OC)cc(C(=O)NNC(=O)c2cc(S(=O)(=O)N3CCOCC3)ccc2F)c1	Pf growth 96h inconclusive (no result: NS1 inh, CHX counter, Shiga toxin inh)
Fc1cccc(-c2cc3nc4c(c(N5CCC6(CC5)OCCO6)n3n2)CCCC4)c1	CHX counter 28.3, Shiga toxin inh 107.8, Pf growth 48h 9.28µM
